Our source for the Potency and outcome values is PubChem BioAssay (NCATS).

SMILES strings stand for the structures. Unmarked numbers belong to inactive results. Inconclusive results are not listed. Active and inactive are the calls of the source. Unless noted, calls come from the whole dose curve; as a rule, active = well fitted curve in the direction sought with a large enough effect; inconclusive = small, poorly fitted or top-dose-only effect, or another doubt; inactive = no such curve, though single readings can be large; an effect the other way counts as inactive or inconclusive.

Test [1] concerns the target Cytochrome P450 1A2 (Homo sapiens) (UniProt P05177). In words: p450-cyp1a2 (AID 410; calls by dose curve; note: potency is the fitted concentration of half-maximal effect). The essentials: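 O-Demethylation of luciferin 6' methyl ether by human CYP1A2 is monitored as luciferase luminescence. Substrate sits at Km (100uM); enzyme is 20nM. Values are scaled to 57 uM furafylline as maximal inhibition.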
The target in test [2] is Glucocorticoid receptor (Homo sapiens) (UniProt P04150). Description: GR-EFC Redistribution (AID 451; calls by dose curve; note: potency is the fitted concentration of half-maximal effect). Conditions: CHO-K1 GR-EFC translocation, beta-gal luminescence, 2 h. The gist of the method: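 CHO-K1 cells expressing nuclear EA and GR-ED fragments of b-gal; compounds titrated up to 46 uM final, 2 h at 37 C. GR nuclear translocation read as complemented b-gal luminescence after 1 h RT detection.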
Glucocorticoid receptor (Homo sapiens), sequence (P04150 whole entry, looked up, the tested form may be a part): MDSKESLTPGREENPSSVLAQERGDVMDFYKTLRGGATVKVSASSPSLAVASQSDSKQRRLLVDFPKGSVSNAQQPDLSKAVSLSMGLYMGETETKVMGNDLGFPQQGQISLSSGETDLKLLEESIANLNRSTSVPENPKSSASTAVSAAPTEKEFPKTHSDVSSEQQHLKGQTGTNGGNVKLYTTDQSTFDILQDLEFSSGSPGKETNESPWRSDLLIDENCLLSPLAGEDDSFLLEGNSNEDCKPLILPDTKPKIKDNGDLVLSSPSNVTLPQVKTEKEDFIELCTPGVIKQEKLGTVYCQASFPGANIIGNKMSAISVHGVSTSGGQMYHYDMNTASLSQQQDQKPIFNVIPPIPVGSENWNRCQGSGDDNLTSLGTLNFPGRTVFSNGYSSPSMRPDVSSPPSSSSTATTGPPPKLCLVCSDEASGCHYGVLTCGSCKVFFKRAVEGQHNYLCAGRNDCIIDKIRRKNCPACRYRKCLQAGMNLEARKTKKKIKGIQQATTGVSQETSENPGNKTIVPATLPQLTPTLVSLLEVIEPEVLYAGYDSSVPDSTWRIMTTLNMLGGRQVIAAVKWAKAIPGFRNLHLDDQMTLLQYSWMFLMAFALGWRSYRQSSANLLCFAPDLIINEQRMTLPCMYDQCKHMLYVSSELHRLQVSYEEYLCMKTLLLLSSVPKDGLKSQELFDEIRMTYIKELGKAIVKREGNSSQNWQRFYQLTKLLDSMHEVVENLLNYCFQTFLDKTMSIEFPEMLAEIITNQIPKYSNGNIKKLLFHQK

The target of test [3] is Mitogen-activated protein kinase 10 (Mus musculus) (UniProt Q61831). In words: JNK3 AlphaScreen Assay (AID 530; active = well fitted curve in either direction with a large enough effect, not every such curve was filed as active;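 note: kinase came from lysate of stimulated human HepG2 cells; signal reports phosphorylation of biotinylated GST-cJun 1-79 at Ser73 with 10 µM ATP; series mostly up to about 57 µM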). The essentials:
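Activity was read by AlphaScreen after JNK3-containing HepG2 lysate (cytokine pre-activated) phosphorylated biotinylated GST-cJun with 10 uM ATP at room temperature. Phospho-Ser73 cJun antibody with Protein-A acceptor beads provided detection.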

The target of test [4] is 3',5'-cyclic-AMP phosphodiesterase 4B (Homo sapiens) (UniProt Q07343). Description: qHTS Assay for Inhibitors of PDE-IV (AID 607; active = well fitted activation curve with a large enough effect in the main read-out, with a control signal flat, not every such curve was filed as active). The essentials:
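HEK293 ACTOne cells with CNG channel (1000/well), endogenous PDE4; membrane potential dye, compounds up to 22.9 uM final. Fluorescence Ex 535/Em 590; RO 20-1724 (100 uM final) as reference.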
A general note: qHTS replaces the single test concentration by a dilution series.

In test [5] the target is Cytochrome P450 2D6 (Homo sapiens) (UniProt P10635). In words: qHTS Assay for Inhibitors and Substrates of Cytochrome P450 2D6 (AID 891).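 Note: luciferin methyl ether substrate demethylated by CYP2D6 with NADPH regeneration; nearly all actives have a fitted effect of over 60% in size.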 The gist of the method: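 Luminescent read-out of luciferin formed by 5 nM human CYP2D6 demethylating 30 uM Luciferin-ME EGE (Km level) over 60 min at room temperature after NADPH regeneration addition. Data normalized to full inhibition by 1.43 uM quinidine.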
Cytochrome P450 2D6 (Homo sapiens), sequence (P10635 whole entry, looked up): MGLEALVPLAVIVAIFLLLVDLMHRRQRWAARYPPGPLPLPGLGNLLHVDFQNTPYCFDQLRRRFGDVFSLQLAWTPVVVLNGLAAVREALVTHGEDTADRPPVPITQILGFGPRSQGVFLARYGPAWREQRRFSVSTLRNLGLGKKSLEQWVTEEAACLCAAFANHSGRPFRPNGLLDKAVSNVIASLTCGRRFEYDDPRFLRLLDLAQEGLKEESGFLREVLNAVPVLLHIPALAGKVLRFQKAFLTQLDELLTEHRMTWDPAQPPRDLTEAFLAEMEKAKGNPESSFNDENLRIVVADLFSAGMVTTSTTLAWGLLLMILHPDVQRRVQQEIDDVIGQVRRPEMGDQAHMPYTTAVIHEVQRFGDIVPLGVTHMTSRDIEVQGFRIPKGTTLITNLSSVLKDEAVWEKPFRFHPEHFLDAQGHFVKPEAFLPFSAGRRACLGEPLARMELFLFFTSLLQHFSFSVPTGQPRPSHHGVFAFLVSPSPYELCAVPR

Test [6] concerns the target Glucocorticoid receptor (Homo sapiens) (UniProt P04150). In words: GR-GFP Redistribution (AID 450;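 active = compounds whose dose series gives a full or clear partial fitted curve of increased nuclear translocation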; note: potency is the fitted concentration of half-maximal effect).
Test [7] concerns the target Cytochrome P450 2C19 (Homo sapiens) (UniProt P33261). Description: qHTS Assay for Inhibitors and Substrates of Cytochrome P450 2C19 (AID 899). Note: nearly all actives have a fitted effect of over 60% in size. Note: potency is the fitted concentration of half-maximal effect. The gist of the method:
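Luminescent read-out of luciferin formed from Luciferin-H EGE (10uM, equal to KM). Enzyme 5nM in 50mM KPO4; compound added, 10 min at 37C, then NADPH regenerating system for 60 min at 37C. Full inhibition defined by 57uM ketoconazole.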

Test [8] has as its target Cytochrome P450 2C9 (Homo sapiens) (UniProt P11712). Description: qHTS Assay for Inhibitors and Substrates of Cytochrome P450 2C9 (AID 883). Note: nearly all actives have a fitted effect of over 60% in size. The essentials: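 10nM CYP2C9 + 100uM Luciferin-H (=KM), 25mM KPO4; cpd 10 min 37C; NADPH regen, 60 min 37C; stop/detect with P450 Glo-Buffer 20 min; luminescence. Norm. to 57uM sulphaphenazole as full inhibition.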
Test [9] addresses Cytochrome P450 3A4 (Homo sapiens) (UniProt P08684). Description: qHTS Assay for Inhibitors and Substrates of Cytochrome P450 3A4 (AID 884). Note: series mostly up to about 57 µM; nearly all actives have a fitted effect of over 50% in size. The gist of the method:
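Luminescent readout of luciferin produced by CYP3A4 (20 nM) dealkylation of Luciferin-PPXE, 25 uM (its KM). NADPH-driven reaction ran 60 min at RT after 10 min compound preincubation; data scaled to 57 uM ketoconazole as 100% inhibition.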

Test [10] deals with DNA dC->dU-editing enzyme APOBEC-3G (Homo sapiens) (UniProt Q9HC16). In words: qHTS for inhibitors of Vif-A3G interactions: Validation (AID 588379). The gist of the method: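 Yellow fluorescence (Ex 488, Em 500-530) of Vif-coexpressing HeLa A3G-eYFP cells, scanned by Acumen cytometer, reports blocked A3G degradation. Cells plated at 700/well overnight at 37 deg C before compound addition, then a further overnight compound incubation at 37 deg C.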
DNA dC->dU-editing enzyme APOBEC-3G (Homo sapiens), sequence (Q9HC16 whole entry, looked up): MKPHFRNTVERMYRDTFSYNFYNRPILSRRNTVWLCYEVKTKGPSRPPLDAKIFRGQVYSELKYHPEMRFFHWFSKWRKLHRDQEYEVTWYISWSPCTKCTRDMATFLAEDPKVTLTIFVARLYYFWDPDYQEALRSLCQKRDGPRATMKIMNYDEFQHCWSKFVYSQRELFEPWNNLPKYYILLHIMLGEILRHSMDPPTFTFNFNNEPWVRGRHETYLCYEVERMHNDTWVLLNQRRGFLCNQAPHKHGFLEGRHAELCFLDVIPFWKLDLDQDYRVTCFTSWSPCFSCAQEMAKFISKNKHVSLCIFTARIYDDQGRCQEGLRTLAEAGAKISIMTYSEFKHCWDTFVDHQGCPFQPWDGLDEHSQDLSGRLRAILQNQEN

Cytochrome P450 2C9 (Homo sapiens), sequence (P11712 whole entry, looked up): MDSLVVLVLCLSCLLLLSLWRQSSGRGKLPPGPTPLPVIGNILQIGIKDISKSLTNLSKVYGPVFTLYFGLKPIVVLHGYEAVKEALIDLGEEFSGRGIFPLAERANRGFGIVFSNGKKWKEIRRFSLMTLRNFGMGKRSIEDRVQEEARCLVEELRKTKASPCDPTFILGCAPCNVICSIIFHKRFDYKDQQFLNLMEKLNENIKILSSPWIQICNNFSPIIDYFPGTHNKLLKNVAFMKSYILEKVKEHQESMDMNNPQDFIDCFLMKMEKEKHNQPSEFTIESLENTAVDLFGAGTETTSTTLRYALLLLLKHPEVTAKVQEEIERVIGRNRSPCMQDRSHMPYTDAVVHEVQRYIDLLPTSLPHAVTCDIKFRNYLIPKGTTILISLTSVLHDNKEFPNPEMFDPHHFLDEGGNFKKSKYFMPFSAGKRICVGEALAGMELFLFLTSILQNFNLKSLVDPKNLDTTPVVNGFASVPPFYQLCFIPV
Cytochrome P450 1A2 (Homo sapiens), sequence (P05177 whole entry, looked up, the tested form may be a part): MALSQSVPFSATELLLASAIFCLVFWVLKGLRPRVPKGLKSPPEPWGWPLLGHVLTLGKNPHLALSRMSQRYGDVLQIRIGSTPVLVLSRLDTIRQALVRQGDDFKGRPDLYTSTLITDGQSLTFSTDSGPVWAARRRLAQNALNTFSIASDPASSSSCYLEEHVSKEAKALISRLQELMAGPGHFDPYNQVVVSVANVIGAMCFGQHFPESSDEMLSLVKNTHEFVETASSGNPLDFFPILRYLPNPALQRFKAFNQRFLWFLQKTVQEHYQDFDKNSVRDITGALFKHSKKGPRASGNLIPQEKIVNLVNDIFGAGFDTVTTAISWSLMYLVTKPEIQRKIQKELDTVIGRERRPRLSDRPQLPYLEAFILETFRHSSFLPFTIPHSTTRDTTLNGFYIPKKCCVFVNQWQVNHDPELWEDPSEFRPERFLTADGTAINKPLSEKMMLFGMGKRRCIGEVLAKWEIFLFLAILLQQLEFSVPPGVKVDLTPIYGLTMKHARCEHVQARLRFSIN
Cytochrome P450 2C19 (Homo sapiens), sequence (P33261 whole entry, looked up): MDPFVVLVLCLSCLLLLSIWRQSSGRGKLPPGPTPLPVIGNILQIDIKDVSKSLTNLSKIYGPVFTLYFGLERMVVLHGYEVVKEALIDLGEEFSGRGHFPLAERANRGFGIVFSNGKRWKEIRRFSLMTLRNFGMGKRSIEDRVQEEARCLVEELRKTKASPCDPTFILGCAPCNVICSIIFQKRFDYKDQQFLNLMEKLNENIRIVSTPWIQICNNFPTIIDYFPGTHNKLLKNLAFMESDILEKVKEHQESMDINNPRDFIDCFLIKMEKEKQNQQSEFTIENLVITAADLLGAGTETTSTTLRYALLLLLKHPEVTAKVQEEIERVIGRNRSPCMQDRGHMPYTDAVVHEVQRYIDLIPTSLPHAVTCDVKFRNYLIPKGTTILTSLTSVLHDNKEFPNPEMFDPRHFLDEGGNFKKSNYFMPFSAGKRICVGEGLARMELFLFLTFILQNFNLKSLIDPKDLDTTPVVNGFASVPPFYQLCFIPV
3',5'-cyclic-AMP phosphodiesterase 4B (Homo sapiens), sequence (Q07343 whole entry, looked up): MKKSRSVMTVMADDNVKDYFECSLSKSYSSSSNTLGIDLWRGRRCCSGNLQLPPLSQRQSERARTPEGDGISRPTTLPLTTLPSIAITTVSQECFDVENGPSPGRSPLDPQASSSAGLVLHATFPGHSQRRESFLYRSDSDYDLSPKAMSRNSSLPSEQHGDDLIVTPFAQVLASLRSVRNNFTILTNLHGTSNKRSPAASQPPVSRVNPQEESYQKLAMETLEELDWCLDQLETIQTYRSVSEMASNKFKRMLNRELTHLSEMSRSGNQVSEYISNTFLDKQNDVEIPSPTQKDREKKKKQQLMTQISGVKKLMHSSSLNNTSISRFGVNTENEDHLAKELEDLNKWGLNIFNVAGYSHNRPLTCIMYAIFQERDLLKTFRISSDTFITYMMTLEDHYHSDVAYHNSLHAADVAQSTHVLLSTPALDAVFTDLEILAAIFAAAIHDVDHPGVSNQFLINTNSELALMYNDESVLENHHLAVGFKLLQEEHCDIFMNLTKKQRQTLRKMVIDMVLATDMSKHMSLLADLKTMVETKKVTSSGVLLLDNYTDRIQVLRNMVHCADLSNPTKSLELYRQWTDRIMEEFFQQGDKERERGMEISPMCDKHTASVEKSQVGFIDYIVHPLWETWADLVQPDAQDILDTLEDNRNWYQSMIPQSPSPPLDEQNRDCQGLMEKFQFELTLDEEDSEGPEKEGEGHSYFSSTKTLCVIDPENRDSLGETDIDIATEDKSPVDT
Cytochrome P450 3A4 (Homo sapiens), sequence (P08684 whole entry, looked up): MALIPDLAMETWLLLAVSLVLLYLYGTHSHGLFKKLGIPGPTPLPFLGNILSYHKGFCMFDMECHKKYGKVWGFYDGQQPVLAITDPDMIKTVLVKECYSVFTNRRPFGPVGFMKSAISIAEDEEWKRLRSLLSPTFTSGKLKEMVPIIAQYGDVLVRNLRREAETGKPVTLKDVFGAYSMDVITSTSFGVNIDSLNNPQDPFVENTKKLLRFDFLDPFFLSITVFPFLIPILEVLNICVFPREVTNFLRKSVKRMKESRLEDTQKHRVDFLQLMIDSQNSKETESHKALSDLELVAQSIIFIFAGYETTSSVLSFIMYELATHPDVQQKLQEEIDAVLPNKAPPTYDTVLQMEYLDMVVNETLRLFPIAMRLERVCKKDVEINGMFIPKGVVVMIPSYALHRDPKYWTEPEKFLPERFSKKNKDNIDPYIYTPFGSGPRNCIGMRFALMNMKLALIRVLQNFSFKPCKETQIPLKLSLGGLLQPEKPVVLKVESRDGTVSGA

Take `CC(C)C[C@@H](CC(=O)N[C@@H](CCCN)CC(=O)N[C@@H]1CCCC[C@H]1C(=O)N[C@H](CC(=O)N[C@@H](CCC(=O)O)CC(=O)O)Cc1ccccc1)NC(=O)[C@@H]1CCCC[C@H]1N`: the Potency result in test [1], in test [3], in [4] and in [5] was “inactive” throughout. For the same molecule, the Potency in test [2] is above 46 µM.

As for `CC(=O)[C@@H]1[C@H]2[C@@H](C(=O)[C@H]3OC[C@H]2O3)[C@@H]2C=Cc3ccccc3N12`, the values for the Potency in test [1], in [6] and in [7] were 31.6 µM (active), above 46 µM and 5.01 µM (active), respectively. In addition, the Potency result in [4] was “inactive”.

Consider `CC(C)[C@@H](CC(=O)N[C@@H]1CCCC[C@H]1C(=O)N[C@H](CC(=O)N[C@@H](CCC(=O)O)CC(=O)O)Cc1ccccc1)NC(=O)C[C@H](CO)NC(=O)[C@@H]1CCCC[C@H]1N`, for which the Potency entry in [1], in test [3], in test [4] and in test [5] was “inactive” throughout. Besides, the Potency in [2] was above 46 µM.

`CC(C)C[C@@H](CC(=O)N[C@@H](CCC(=O)O)CC(=O)O)NC(=O)[C@@H]1CCCC[C@H]1NC(=O)C[C@@H](NC(=O)C[C@H](Cc1ccccc1)NC(=O)[C@@H]1CCCC[C@H]1N)C(C)C`: the Potency entry in test [1], in test [3], in [4], in test [5] and in [7] was “inactive” throughout. In addition, in test [2], the Potency was above 46 µM.

On to `C/C(=C\COc1cc(=O)[nH]c2ccccc12)CC[C@@H](O)C(C)(C)O`, for which the Potency in [1] was 20 µM (active); in test [6] it was above 46 µM. In addition, the Potency entry in test [4], in test [8], in test [5] and in [7] was “inactive” throughout.

Consider `CC(C)[C@@H](CC(=O)N[C@@H]1CCCC[C@H]1C(=O)N[C@H](CC(=O)N[C@@H](CCC(=O)O)CC(=O)O)Cc1ccccc1)NC(=O)C[C@H](Cc1c[nH]c2ccccc12)NC(=O)[C@@H]1CCCC[C@H]1N`, for which the Potency result in test [1], in test [3], in [4], in test [8], in test [5] and in test [7] was “inactive” throughout. Also, the Potency in [2] was above 46 µM.

With `CC(C)C[C@@H](CC(=O)N[C@@H](CCC(=O)O)CC(=O)O)NC(=O)[C@@H]1CCCC[C@H]1NC(=O)C[C@@H](NC(=O)C[C@H](CO)NC(=O)[C@@H]1CNCC[C@H]1N)C(C)C`, the Potency entry in [1], in [3], in test [4], in test [5] and in test [7] was “inactive” each time. Besides, in [2], the Potency was above 46 µM.

Take `CC(C)C[C@@H](CC(=O)N[C@@H](CCC(=O)O)CC(=O)O)NC(=O)[C@@H]1CCCC[C@H]1NC(=O)C[C@@H](NC(=O)C[C@H](Cc1c[nH]c2ccccc12)NC(=O)[C@@H]1CNCC[C@H]1N)C(C)C`: the Potency entry in test [1], in [3], in test [4], in [8] and in [5] was “inactive” throughout. Also, the Potency in test [2] is above 46 µM.

In the case of `CC(C)[C@@H](CC(=O)N[C@@H]1CCNC[C@H]1C(=O)N[C@H](CC(=O)N[C@@H](CCC(=O)O)CC(=O)O)Cc1c[nH]c2ccccc12)NC(=O)C[C@H](Cc1ccccc1)NC(=O)[C@@H]1CNCC[C@H]1N`, the results for the Potency in [1] and in [2] were 31.6 µM (active) and above 46 µM, respectively. The Potency entry in test [3], in test [4], in test [8], in [5] and in [7] was “inactive” in each case.

For the molecule `NCCC[C@@H](CC(=O)N[C@@H]1CCNC[C@H]1C(=O)N[C@H](CC(=O)N[C@@H](CCC(=O)O)CC(=O)O)Cc1ccccc1)NC(=O)C[C@H](Cc1ccccc1)NC(=O)[C@@H]1CNCC[C@H]1N`, the Potency in test [1] is 31.6 µM (active); in [2] it was above 46 µM. The Potency entry in test [3], in [4] and in test [5] was “inactive” in each case.

`CC(C)C[C@@H](CC(=O)N[C@@H](CCC(=O)O)CC(=O)O)NC(=O)[C@@H]1CNCC[C@H]1NC(=O)C[C@H](CCCN)NC(=O)C[C@H](CO)NC(=O)[C@@H]1CCCC[C@H]1N`: the Potency entry in test [1], in [3], in test [4], in test [8], in [5] and in [7] was “inactive” each time. For the same molecule, in [2], the Potency is above 46 µM.

On to `CC(C)[C@@H](CC(=O)N[C@@H]1CCNC[C@H]1C(=O)N[C@H](CC(=O)N[C@@H](CCC(=O)O)CC(=O)O)Cc1c[nH]c2ccccc12)NC(=O)C[C@H](Cc1c[nH]c2ccccc12)NC(=O)[C@@H]1CCCC[C@H]1N`, for which the Potency entry in test [1], in [3], in test [4], in test [8], in test [5] and in [7] was “inactive” throughout. The Potency in test [2] was above 46 µM.

For `Cc1ccc2oc(-c3ccccc3)c(O)c(=O)c2c1`, the Potency in [1] is 0.398 µM (active); in test [6] it was above 46 µM. Also, the Potency result in test [4], in [9], in test [5] and in test [7] was “inactive” each time. Besides, in [10], the outcome was inactive.

As to `CC(C)C[C@@H](CC(=O)N[C@@H](CCC(=O)O)CC(=O)O)NC(=O)[C@@H]1CCCC[C@H]1NC(=O)C[C@H](CCCN)NC(=O)C[C@H](Cc1ccccc1)NC(=O)[C@@H]1CNCC[C@H]1N`, the Potency result in test [1], in test [3], in [4], in test [8], in test [5] and in test [7] was “inactive” throughout. The Potency in [2] was above 46 µM.

With `CC(C)C[C@@H](CC(=O)N[C@@H](CCC(=O)O)CC(=O)O)NC(=O)[C@@H]1CNCC[C@H]1NC(=O)C[C@@H](NC(=O)C[C@H](CO)NC(=O)[C@@H]1CCCC[C@H]1N)C(C)C`, the Potency result in [1], in test [3], in test [4], in [8] and in test [5] was “inactive” in each case. Moreover, the Potency in test [2] was above 46 µM.
